Sampled rows, rich in hits. Any-hit rate of the full collection: about 19%.
Marburg entry inh: qHTS for inhibitors of binding or entry into cells for Marburg Virus | Marburg virus pseudotyped entry inhibition, cell reporter | Potency, µM (titrated, usually from 37.8 µM), for the others: at the top dose activity change, negative = inhibition, actives largely listed as inhibitors | actives 1.8% (n = 300,000); calls by dose curve; tested in HEK293 cells; further: potency means the concentration at half of the fitted maximal effect; on the % scale 0 is the no-effect control and ±100 the full control effect
Shiga inhibitor: A qHTS for Small Molecule Inhibitors of Shiga Toxin; Vero cells, Shiga toxin protein synthesis inhibition reporter; inhibition, % at 38.7 µM; actives 9.2% (n = 290,000); AID 2315, 2010; in the data active means inhibition mostly above about 28%, no sharp cut-off; inactive means mostly below about 43%; further: 0% is about no effect
Cycloheximide cs: Cycloheximide Counterscreen for Small Molecule Inhibitors of Shiga Toxin; cell reporter, cycloheximide protein synthesis inhibition counterscreen; max response, %; actives 12% (n = 300,000); AID 2314, 2010; in the data active means max response mostly above about 13%, no sharp cut-off; inactive means mostly below about 14%; further: read at 38.3 µM for the half of the compounds with a filed dose; 0% is about no effect
Pf growth 48h: Primary qHTS for delayed death inhibitors of the malarial parasite plastid, 48 hour incubation; Potency, µM (top dose mostly 28.7 µM), for the others: top-dose activity change, negative = inhibition, most hits filed as inhibitors; actives 5.9% (n = 310,000); P. falciparum luciferase growth in erythrocytes, 48 h; further: potency means the concentration at half of the fitted maximal effect; on the % scale 0 is the no-effect control and ±100 the full control effect
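Luciferase-expressing P. falciparum in infected erythrocytes (2% hematocrit, 0.1% parasitemia final) in RPMI 1640/0.5% Albumax were exposed to compound for 48 hours at 37 C, 5% CO2; growth read as luminescence.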
Lassa entry inh: qHTS for Inhibitors of binding or entry into cells for Lassa Virus. Lassa virus pseudotype entry inhibition, cell reporter. Potency, µM (series often up to 37.9 µM), inactives show top-dose activity change, negative = inhibition, actives largely listed as inhibitors. actives 1.2% (n = 300,000); calls by dose curve; tested in HEK293 cells; further: potency means the concentration at half of the fitted maximal effect; on the % scale 0 is the no-effect control and ±100 the full control effect; nearly all actives have a fitted effect of over 50% in size
Pf growth 96h: Primary qHTS for delayed death inhibitors of the malarial parasite plastid, 96 hour incubation; AID 504834, 2011; actives 6.9% (n = 320,000); P. falciparum luciferase reporter growth, 96 h; Potency, µM (top dose mostly 28.7 µM), for inactives: at the top dose activity change, negative = inhibition, hits mostly inhibitors; further: potency means the concentration at half of the fitted maximal effect; on the % scale 0 is the no-effect control and ±100 the full control effect
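Compounds incubated with erythrocytes infected by luciferase-expressing P. falciparum (2% hematocrit, 0.05% parasitemia final) for 96 hours, 37 C in 5% CO2. Growth inhibition scored as decreased luciferase luminescence.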
An asterisk follows results filed as active; u = inconclusive; x = no result shown; [ ] = another dose, or the depositor's remark. Unless noted, the call rests on the fitted dose curve; in most records, active means well fitted inhibition curve with a large enough effect; inconclusive means small, poorly fitted or top-dose-only effect, or another doubt; inactive means no such curve, though single readings can be large or run the other way.

SMILES	Marburg entry inh	Shiga inhibitor	Cycloheximide cs	Pf growth 48h	Lassa entry inh	Pf growth 96h
COC(=O)C1=C(CS(=O)(=O)c2cc(OC)ccc2OC)NC(=O)NC1c1ccc(O)c(OC)c1 (stereo not drawn)	x	0	-5	16%	x	10µM*
O=C(NCC1CCCCC1)c1cc2ccccc2cc1O	u	74*	32*	1.3µM*	u	1.7µM*
CCOC(=O)Nc1ccc2c(CN3CCC(C(=O)OC)CC3)cc(=O)oc2c1	x	-7	-10	-5%	x	-27%
O=C(CN1C(=O)c2cccnc2C1=O)c1ccccc1	27%	13	7	43%	14%	44%
CC(N)C(=O)NC1C2C(=C(O)CC(O)C2O)C(=O)OC1(C)C(Cl)Cl (stereo not drawn)	0.32µM*	x	x	x	0.5µM*	x
Cc1ccc(F)cc1CNC(=O)C1CCC(=O)N(CCCN2CCCC2=O)C1 (stereo not drawn)	u	18	22*	-1%	14%	9%
O=C(CN1C(=O)CCS(=O)(=O)c2ccccc21)Nc1ccc(Cl)cc1	-16%[46.1 µM]	11	-2	16%	-11%[46.1 µM]	u
O=C(N/N=C1\CCc2ccccc21)c1ccccc1Cl	u	96*	53*	120%	7%	132%
COc1cc(OC)c(C2CC(=O)N3CN(c4ccccc4C)CSC3=C2C#N)cc1OC (stereo not drawn)	0%	-5	10	u	x	4%
O=C(CSc1nc(-c2cccc(F)c2)[nH]c1-c1ccccc1)Nc1ccc2c(c1)OCCO2	u	x	x	x	10µM*	x
CCOC(=O)N1CCN(C(=O)c2cc(COc3cccc(C(F)(F)F)c3)on2)CC1	u	60*	46*	u	u	9%
O=C(COc1ccc(S(=O)(=O)N2CCCC2)cc1[N+](=O)[O-])N1CCCC1	u	x	x	u	12%	u
CNC(=O)CCSSCCC(=O)NC	2%[46.1 µM]	-7	-3	19%	15%	4%
C/C(N)=C(/C#N)C(=O)CSc1nnc(Nc2ccccc2C)s1	24%	51*	46*	58%	3%	7.4µM*
O=C(CSc1nnnn1-c1ccc(F)cc1)Nc1ccccc1F	-6%	-4	-1	24%	-1%	8.3µM*
O=C(CSc1nc2ncc(Cl)cc2[nH]1)Nc1cccc(F)c1	x	17	17	15%	x	-5%
O=C(NC(=S)Nc1cccnc1)c1cc2ccccc2o1	u	57*	46*	3%	u	69%
Cc1csc(NC(=O)/C=C/c2ccc3c(c2)OCO3)n1	4.5µM*	91*	74*	161%	u	23%
CC1(C)Cc2c(c(N3CCOCC3)nc3sc4c(=O)[nH]cnc4c23)CS1	-1%	-3	-2	9%	u	-17%
Cn1nc(OC(=O)Nc2ccc(Cl)cc2)cc1C(F)(F)F	-2%	22	17*	27%	x	x
CCC1C(c2ccccc2)N(C)C(c2ccccc2)CC1(O)c1ccccc1 (stereo not drawn)	u	31	0	u	u	31%
CSc1nc(N)nc(SC2C=CCCC2)c1C#N (stereo not drawn)	-7%	60	26*	-29%	7%	-1%
COc1ccccc1N(CCC#N)C(=O)CSc1nnc2ccccn12	1%	x	x	2%	0%	-15%
Cc1ccc(OCC(=O)Nc2cccc(OCc3cc(=O)n4cccc(C)c4n3)c2)cc1C	x	x	x	x	6%[46.1 µM]	x
Clc1ccccc1CSc1nnc(-c2ccncc2)o1	u	54*	47*	35%	11%	0%
SMILES	Marburg entry inh	Shiga inhibitor	Cycloheximide cs	Pf growth 48h	Lassa entry inh	Pf growth 96h
CN1CCN(C(=O)CN(C2CCCCC2)S(=O)(=O)c2ccccc2)CC1	4%[46.1 µM]	-1	-5	5%	x	-16%
Cn1c(N)c(C(=O)CSc2nnnn2-c2ccccc2)c(=O)n(C)c1=O	x	15	-2	u	x	3%
Cc1ccc(-n2nc3ccc(NC(=S)NC(=O)/C=C/c4ccco4)cc3n2)cc1	25%	37*	12	64%	u	1.9µM*
CCn1c(CN2CCN(c3ccc(Cl)cc3)CC2)nc2ccccc21	-21%	-2	-2	12µM*	-4%	u
COc1ccccc1N1CCN(CCCCOc2c(OC)cccc2OC)CC1	u	-7	-3	-25%	u	17%
CCOc1ccccc1C(=O)Nc1ccc(S(=O)(=O)Nc2nccc(C)n2)cc1	-9%[46.1 µM]	-5	-2	-10%	-9%[46.1 µM]	13µM*
CCCCc1nc2cc(C(=O)N(C)C3CCOCC3)ccc2o1	u	116*	68*	51%	8%[46.1 µM]	29%
COc1ccccc1C(=O)NC(=S)N1CCc2ccccc21	x	7	3	-10%	x	-30%[5.75 µM]
COc1cccc(C(=O)COc2ccc(NC(=O)c3cccs3)cc2)c1	u	20	19*	12µM*	u	u
COc1ccc(NC(=O)C2Cc3ccccc3CN2C(=O)c2ccccc2)cn1 (stereo not drawn)	46%	22	7	x	-16%	u
N#Cc1c2ccc(O)cc2n2ccccc12	u	27	27*	-17%	u	-14%
N/C(=N/O)c1nc(N2CCCC2)nc(N2CCCC2)n1	u	x	x	18%	15%	-1%
Cc1ccc(NS(=O)(=O)c2cccs2)c(C)c1	-28%[46.1 µM]	-6	-1	10%	0%[46.1 µM]	u
Cc1nn(-c2ccccc2)c(N2CCCC2)c1/C=N/NC(=O)c1cccc(S(=O)(=O)Nc2ccc(Cl)cc2)c1	u	-13	1	-20%	u	u
Cn1nc(C(F)(F)F)c(C(=O)Nc2ccc(F)cc2F)c1Sc1ccc(C(F)(F)F)cc1	-11%	-3	-3	u	-6%	8.3µM*
Cc1ccc(C)c2c1cc(C)c1nnc(SCC(=O)NCc3ccc4c(c3)OCO4)n12	u	-11	-3	u	-2%	20%
CCCCc1ccc(C(=O)Nc2ccc3nc(N4CCN(CC)CC4)cc(C)c3c2)cc1	8%[46.1 µM]	x	x	x	10%[46.1 µM]	x
C/C(=N/NC(=O)c1ccccn1)c1ccncc1	u	92*	36*	48%	6%	u
CCOC(=O)Cc1ccc(NC(=O)c2ccccc2Br)cc1	x	37	19*	33%	x	35%
